Test results: the supplement of paper PMC7366291
Counter-ions that a name gives are not always drawn. ± gives the standard deviation or the standard deviation of the averaged measurements.

Experiments:
Conditions in all cases: 25 µM; exposure: 24-48 hpf
[1] = system: Danio rerio Tg(wt1b:EGFP) embryo, pronephros; assay: glomerular separation, fold change vs DMSO control; higher = glomeruli further apart (abnormal)
Procedure, shortened: (§1)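 Every feature is expressed as a fold change relative to the averaged DMSO-treated embryos of the same day. The exposure ran from 24 to 48 hpf at 28.5°C, with dechorionated Tg(wt1b:EGFP) zebrafish embryos in HEPES-buffered E3 containing 0.003% PTU, 0.5% DMSO and 25 μM compound. Dorsal pronephros images taken in agarose-filled 96-well plates were reduced to maximum projections, on which 16 reference points were set by hand in Fiji for a macro to compute distances and angles. Values more than 2 SD from the feature mean were not used.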

[2] = system: Danio rerio Tg(wt1b:EGFP) embryo, pronephros; assay: glomerular width (mean of left and right), fold change vs DMSO control; higher = wider glomerulus
Procedure, shortened: as §1

[3] = system: Danio rerio Tg(wt1b:EGFP) embryo, pronephros; assay: fraction of imaged embryos annotated as normal kidney; higher = less nephrotoxic; extreme values may be limits of the assay
Procedure, shortened: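 Tricaine-anaesthetised Tg(wt1b:EGFP) zebrafish larvae were oriented dorsally in agarose-filled 96-well plates, and their pronephroi were recorded by widefield fluorescence at 470 nm in 10 z-slices. Before this, the dechorionated embryos had been exposed in 12-well plates to 25 μM compound in 0.5% DMSO and 5 mM HEPES-buffered E3 with 0.003% PTU, from 24 to 48 hpf at 28.5°C. Maximum projections were annotated manually for each embryo, and the read-out is the fraction per treatment classed as normal kidney.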

[4] = system: Danio rerio Tg(wt1b:EGFP) embryo, pronephros; assay: pronephric angle neck segment to proximal convoluted tubule (mean of left and right), fold change vs DMSO control; higher = larger pronephric angle
Procedure, shortened: as §1

Compound | glomerular separation [1] | glomerular width [2] | fraction of imaged embryos annotated as normal kidney [3] | pronephric angle neck segment [4]
CCn1cc(C(=O)O)c(=O)c2cc(F)c(N3CCN(C)CC3)cc21 [Pefloxacine] | 0.997 ± 0.31 | 1.01 ± 0.021 | 1 | 1.01 ± 0.018
OC(CCCN1CCCCC1)(c1ccccc1)c1ccccc1 [Diphenidol hydrochloride] | 0.854 ± 0.23 | 1.1 ± 0.11 | 0.833 | 1.06 ± 0.02
Nc1ccc(C(=O)O)c(O)c1 [4-aminosalicylic acid] | 0.608 ± 0.17 | 0.9604 ± 0.008 | 0.833 | 0.995 ± 0.018
Cn1c(=O)c2c(ncn2CCO)n(C)c1=O [Etofylline] | 0.926 ± 0.37 | 0.951 ± 0.023 | 0.917 | 0.9776 ± 0.00038
CCn1cc(C(=O)O)c(=O)c2cc(F)c(N3CCNC(C)C3)c(F)c21 (stereo unspecified) [Lomefloxacin hydrochloride] | 1.54 ± 1.1 | 0.974 ± 0.12 | 0.5 | 1.12 ± 0.037
COc1ccc(CN(CCN(C)C)c2ccccn2)cc1 [Pyrilamine maleate] | 1.29 ± 0.44 | 1.03 ± 0.018 | 0.667 | 1.03 ± 0.033
NCCCC[C@H](N[C@@H](CCc1ccccc1)C(=O)O)C(=O)N1CCC[C@H]1C(=O)O [Lisinopril] | 1.16 ± 0.32 | 0.998 ± 0.058 | 0.833 | 1.02 ± 0.032
N[C@@H](C(=O)N[C@@H]1C(=O)N2C(C(=O)O)=C(Cl)CS[C@H]12)c1ccccc1 [Cefaclor hydrate] | 1 ± 0.21 | 0.95 ± 0.093 | 0.833 | 1.01 ± 0.028
COc1ccc(CN2CCN(C(c3ccc(F)cc3)c3ccc(F)cc3)CC2)c(OC)c1OC [Lomerizine hydrochloride] | 0.888 ± 0.33 | 0.9746 ± 0.0083 | 0.583 | 0.99 ± 0.019
CN(C)CCC(c1ccccc1)c1ccccn1 (stereo unspecified) [Pheniramine maleate] | 0.928 ± 0.19 | 1.07 ± 0.064 | 0.833 | 0.9206 ± 0.0039
CN(C(=O)CN(CCO)CC(=O)N(C)C(C)(C)Cc1ccccc1)C(C)(C)Cc1ccccc1 [Oxethazaine] | 0.855 ± 0.18 | 1.1 ± 0.017 | 0.727 | 0.94 ± 0.059
Cc1ccc(NC(=O)c2ccc(CN3CCN(C)CC3)cc2)cc1Nc1nccc(-c2cccnc2)n1 [Imatinib] | 1.09 ± 0.42 | 0.9892 ± 0.0063 | 1 | 1.01 ± 0.018
COc1ccccc1OCC(O)CN1CCN(CC(=O)Nc2c(C)cccc2C)CC1 (stereo unspecified) [Ranolazine] | 0.739 ± 0.33 | 1.021 ± 0.0091 | 0.833 | 1.01 ± 0.029
C#C[C@]1(O)CC[C@H]2[C@@H]3CCc4cc(O)ccc4[C@H]3CC[C@@]21C [Ethinylestradiol] | 1.64 ± 0.76 | 0.823 ± 0.015 | 0.667 | 1.3 ± 0.015
C[C@@H]1CN(c2c(F)c(N)c3c(=O)c(C(=O)O)cn(C4CC4)c3c2F)C[C@H](C)N1 [Sparfloxacin] | 0.812 ± 0.23 | 0.92 ± 0.019 | 1 | 1.04 ± 0.024
O=C(O)COC(=O)Cc1ccccc1Nc1c(Cl)cccc1Cl [Aceclofenac] | 3.56 ± 1.8 | 1 ± 0.16 | 0.25 | 1.24 ± 0.15
Cc1onc(-c2c(Cl)cccc2Cl)c1C(=O)N[C@@H]1C(=O)N2[C@@H]1SC(C)(C)[C@@H]2C(=O)O [Dicloxacillin sodium salt hydrate] | 1.24 ± 0.43 | 1.009 ± 0.0084 | 0.818 | 0.998 ± 0.017
CN(C)CCCOc1nn(Cc2ccccc2)c2ccccc12 [Benzydamine hydrochloride] | 1.24 ± 0.21 | 1.03 ± 0.035 | 1 | 0.9939 ± 0.0028
CN(c1nccc(=O)[nH]1)C1CCN(c2nc3ccccc3n2Cc2ccc(F)cc2)CC1 [Mizolastine] | 1.05 ± 0.25 | 1.1 ± 0.017 | 0.917 | 0.937 ± 0.015
CC(=O)Oc1ccccc1C(=O)Oc1ccccc1C(=O)O [Acetylsalicylsalicylic acid] | 1.33 ± 0.59 | 0.971 ± 0.085 | 0.833 | 1.017 ± 0.0041
Cc1cccn2c(=O)c(-c3nnn[nH]3)cnc12 [Pemirolast potassium] | 1.25 ± 0.38 | 0.89 ± 0.062 | 1 | 0.99 ± 0.042
CC[C@@]1(O)C(=O)OCc2c1cc1n(c2=O)Cc2cc3c(CN(C)C)c(O)ccc3nc2-1 [Topotecan] | 1.74 ± 0.72 | 0.793 ± 0.022 | 0.727 | 1.27 ± 0.062
CCOc1ccccc1OCC1CNCCO1 (stereo unspecified) [Viloxazine hydrochloride] | 1.35 ± 0.55 | 0.9002 ± 0.0018 | 0.833 | 1.04 ± 0.062
COc1ccc(-c2ccc(=N)n(CCCC(=O)O)n2)cc1 [Gabazine bromide] | 0.985 ± 0.27 | 0.983 ± 0.024 | 0.667 | 1.02 ± 0.026
CN(CCCN1c2ccccc2CCc2ccccc21)CC(=O)c1ccc(Cl)cc1 [Lofepramine] | 1.23 ± 0.38 | 0.98 ± 0.035 | 0.917 | 1.09 ± 0.011
CN1[C@@H]2CC[C@H]1C[C@@H](OC(=O)C(O)c1ccccc1)C2 (mixture of isomers) [Homatropine hydrobromide (R,S)] | 0.957 ± 0.29 | 1.06 ± 0.015 | 0.75 | 0.9643 ± 0.0018
Cc1cc2cc3c(C)cc(=O)oc3c(C)c2o1 [Trioxsalen] | 0.97 ± 0.24 | 1.019 ± 0.01 | 0.917 | 1.03 ± 0.049

Compound | glomerular separation [1] | glomerular width [2] | fraction of imaged embryos annotated as normal kidney [3] | pronephric angle neck segment [4]
CN[C@@H]1[C@H](O[C@H]2[C@H](O[C@H]3[C@H](O)[C@@H](O)[C@H](NC(=N)N)[C@@H](O)[C@@H]3NC(=N)N)O[C@@H](C)[C@]2(O)CO)O[C@@H](CO)[C@H](O)[C@H]1O [Dihydrostreptomycin sulfate] | 0.844 ± 0.18 | 1.0469 ± 0.00096 | 0.667 | 0.975 ± 0.048
CCCCN(CCCC)CCC(O)c1cc2c(Cl)cc(Cl)cc2c2cc(C(F)(F)F)ccc12 (stereo unspecified) [Halofantrine hydrochloride] | 4.43 ± 1.8 | 0.655 ± 0.038 | 0 | 1.32 ± 0.061
O=C(N/N=C/c1ccc([N+](=O)[O-])o1)c1ccc(O)cc1 [Nifuroxazide] | 0.916 ± 0.47 | 1.02 ± 0.041 | 0.833 | 0.964 ± 0.028
CCC(=O)O[C@@H](O[P@](=O)(CCCCc1ccccc1)CC(=O)N1C[C@H](C2CCCCC2)C[C@H]1C(=O)O)C(C)C [Fosinopril] | 1.05 ± 0.44 | 1.01 ± 0.023 | 0.7 | 1.03 ± 0.013
Cc1cn([C@H]2C=C[C@@H](CO)O2)c(=O)[nH]c1=O [Stavudine] | 0.929 ± 0.3 | 0.874 ± 0.0014 | 1 | 0.9729 ± 0.00098
CN(C)CCN(Cc1ccccc1)c1ccccn1 [Tripelennamine hydrochloride] | 0.843 ± 0.37 | 0.982 ± 0.054 | 1 | 1.1 ± 0.083
CNC(=O)c1c(I)c(C(=O)NCC(=O)Nc2c(I)c(C(=O)O)c(I)c(C(=O)NCCO)c2I)c(I)c(N(C)C(C)=O)c1I [Ioxaglic acid] | 0.975 ± 0.39 | 1.03 ± 0.037 | 0.818 | 0.982 ± 0.035
CC(=O)Oc1ccc(C(c2ccc(OC(C)=O)cc2)c2ccccn2)cc1 [Bisacodyl] | 0.927 ± 0.28 | 0.957 ± 0.038 | 0.917 | 1.01 ± 0.016
CC1=C(/C=C/C(C)=C/C=C/C(C)=C/C(=O)O)C(C)(C)CCC1 [Retinoic acid] | 3.15 ± 1.8 | 0.639 ± 0.044 | 0 | 1.67 ± 0.033
Fc1ccc(C(c2ccc(F)cc2)N2CCN(C/C=C/c3ccccc3)CC2)cc1 [Flunarizine dihydrochloride] | 1.22 ± 0.69 | 0.932 ± 0.0099 | 0.364 | 0.937 ± 0.017
c1ccc(CN(CC2=NCCN2)c2ccccc2)cc1 [Antazoline hydrochloride] | 1.08 ± 0.41 | 1.04 ± 0.016 | 0.833 | 0.9446 ± 0.00065
CC(=O)Nc1c(I)c(NC(C)=O)c(I)c(C(=O)O)c1I [Diatrizoic acid dihydrate] | 1.34 ± 0.56 | 1.03 ± 0.016 | 0.583 | 1.05 ± 0.033
O=C(Nc1ccccc1)OCC(CN1CCCCC1)OC(=O)Nc1ccccc1 (stereo unspecified) [Diperodon hydrochloride] | 1.1 ± 0.41 | 0.984 ± 0.04 | 0.818 | 1.04 ± 0.024
NC1CCN(c2nc3c(cc2F)c(=O)c(C(=O)O)cn3-c2ccc(F)cc2F)C1 (stereo unspecified) [Tosufloxacin hydrochloride] | 0.995 ± 0.36 | 1.07 ± 0.074 | 0.833 | 1.038 ± 0.0028
CCCCC(C)(O)C/C=C/[C@H]1[C@H](O)CC(=O)[C@@H]1CCCCCCC(=O)OC (mixture of isomers) [Misoprostol] | 0.763 ± 0.35 | 0.959 ± 0.024 | 1 | 0.985 ± 0.04
CCCCNc1c(C(=O)OCC)c(C)nc2c1cnn2CC [Tracazolate hydrochloride] | 1.18 ± 0.63 | 0.929 ± 0.072 | 0.917 | 1.06 ± 0.015
CO/N=C(\C(=O)N[C@@H]1C(=O)N2C(C(=O)O)=C(C[N+]3(C)CCCC3)CS[C@H]12)c1csc(N)n1 [Cefepime hydrochloride] | 0.845 ± 0.26 | 1.01 ± 0.018 | 0.917 | 0.9786 ± 0.003
C1CCC(C(CC2CCCCN2)C2CCCCC2)CC1 (stereo unspecified) [Perhexiline maleate] | 1.12 ± 0.32 | 0.9631 ± 0.0089 | 0.909 | 1.006 ± 0.00027
Cc1onc(-c2ccccc2)c1C(=O)N[C@@H]1C(=O)N2[C@@H]1SC(C)(C)[C@@H]2C(=O)O [Oxacillin sodium] | 0.779 ± 0.29 | 1 ± 0.087 | 0.833 | 0.9685 ± 0.0044
CCCCC1C(=O)N(c2ccccc2)N(c2ccccc2)C1=O [Phenylbutazone] | 5.01 ± 1.6 | 0.552 ± 0.0084 | 0 | 1.67 ± 0.032
CCOC(=O)C1=C[C@]2(CC)CCCN3CCc4c(n1c1ccccc41)[C@@H]32 [Vinpocetine] | 1.08 ± 0.2 | 1.037 ± 0.0011 | 0.909 | 1.05 ± 0.039
CCN(CC)C(=O)Nc1ccc(OCC(O)CNC(C)(C)C)c(C(C)=O)c1 (stereo unspecified) [Celiprolol hydrochloride] | 0.729 ± 0.21 | 1.03 ± 0.018 | 0.833 | 0.964 ± 0.046
CCN(CC)Cc1cc(Nc2ccnc3cc(Cl)ccc23)ccc1O [Amodiaquin dihydrochloride dihydrate] | 0.602 ± 0.18 | 0.999 ± 0.012 | 0.917 | 0.957 ± 0.016
NC(=O)c1ccc[n+]([C@@H]2O[C@H](COP(=O)([O-])OP(=O)(O)OC[C@H]3O[C@@H](n4cnc5c(N)ncnc54)[C@H](O)[C@@H]3O)[C@@H](O)[C@H]2O)c1 [Nadide] | 0.955 ± 0.26 | 1.0386 ± 0.00057 | 0.75 | 0.9494 ± 0.0036
Nc1nc(/C(=C/CC(=O)O)C(=O)N[C@@H]2C(=O)N3C(C(=O)O)=CCS[C@H]23)cs1 [Ceftibuten] | 0.515 ± 0.17 | 1.016 ± 0.0039 | 1 | 0.963 ± 0.019
CC(=O)c1ccc2c(c1)N(CCCN1CCC(CCO)CC1)c1ccccc1S2 [Piperacetazine] | 0.868 ± 0.28 | 0.976 ± 0.023 | 0.833 | 1.01 ± 0.081
CN(C)[C@@H]1C(O)=C(C(=O)NCNCCCC[C@H](N)C(=O)O)C(=O)[C@@]2(O)C(O)=C3C(=O)c4c(O)cccc4[C@@](C)(O)[C@H]3C[C@@H]12 [Lymecycline] | 1.2 ± 0.48 | 0.916 ± 0.014 | 1 | 0.97 ± 0.023
